Test results: PubChem BioAssay
Unmarked numbers belong to inactive results. No rule for the calls is given here.

Target: Pantothenate synthetase (Mycobacterium tuberculosis (strain ATCC 25618 / H37Rv)) (UniProt P9WIL5)
Experiment: Coupled enzyme confirmation of inhibitors against recombinant Mtb PanC (AID 375);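 also: 0% = full reaction with vehicle and 100% = no enzyme background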
Conditions: coupled enzyme assay; at 10 µM, hits give high values

Pantothenate synthetase (Mycobacterium tuberculosis (strain ATCC 25618 / H37Rv)), sequence (P9WIL5 whole entry, looked up): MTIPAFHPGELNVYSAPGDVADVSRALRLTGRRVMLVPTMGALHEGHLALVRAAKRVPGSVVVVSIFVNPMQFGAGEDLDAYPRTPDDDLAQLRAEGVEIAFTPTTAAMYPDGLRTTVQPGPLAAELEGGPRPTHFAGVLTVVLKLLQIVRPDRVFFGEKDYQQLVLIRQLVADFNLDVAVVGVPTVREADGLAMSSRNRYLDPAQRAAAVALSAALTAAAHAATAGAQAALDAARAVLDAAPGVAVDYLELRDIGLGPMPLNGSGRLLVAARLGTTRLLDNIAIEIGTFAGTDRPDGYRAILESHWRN

Compound	inhibition
Cn1c(SCc2cccc3ccccc23)nnc1-c1ccco1	0%
COc1ccc(C2C(C(=O)c3sc(C)nc3C)=C(O)C(=O)N2CCN2CCOCC2)cc1 (stereo not given)	0%
CC(NCc1ccco1)C(=O)N1CCc2ccccc2C1 (stereo not given)	5%
COC(=O)c1cnn2c(C(F)(F)F)cc(-c3ccco3)nc12	0%
O=C(COC(=O)C1CCN(S(=O)(=O)c2cccs2)CC1)c1cc2ccccc2o1	0%
CC(Oc1ccc2oc(-c3ccccc3)c(C(=O)O)c2c1)C(=O)O (stereo not given)	0%
Cn1c2ccc(F)cc2c2ncn(CCN3CCOCC3)c(=O)c21	6%
O=C1c2ccccc2NC(c2cccc(F)c2)N1Cc1ccco1 (stereo not given)	0%
CCOC(=O)N1CCN(S(=O)(=O)c2ccc(Br)s2)CC1	11%
Cc1cnc(C(=O)OCC(=O)Nc2ccc(Oc3ccccc3)cc2)cn1	0%
CCCc1nn(CCc2ccccn2)c(N)c1CC	6%
CC[N+](C)(C)Cc1ccccc1Br	0%
Cc1ccc(SCc2[nH]nc3c2C(c2ccc(C)o2)C(C#N)=C(N)O3)cc1 (stereo not given)	3%
CC(=O)NCc1cccc(CNC(C)=O)n1	11%
CCN1C(=O)N(CC)C2C1N(C(C)=O)C(=O)N2C(C)=O (stereo not given)	0%
Cc1cccc(NC(=O)CSc2nnc(-c3cc(C)n(-c4ccccc4)c3C)o2)c1C	0%
CCCCn1c(SCC(=O)c2ccc3c(c2)OCCO3)nnc1-c1ccco1	4%
CCSc1nc(C)nc2c1oc1ccccc12	0%
Cc1ccc2[nH]c(=O)c(CN(CCc3ccccc3)Cc3nnnn3CC3CCCO3)cc2c1 (stereo not given)	2%
O=C(NCc1ccccc1)c1cc(-c2ccco2)on1	0%
COc1cc2nc(SCC(=O)NC3CC3)n(CCC3=CCCCC3)c(=O)c2cc1OC	1%
O=C(Cn1nc(-c2ccc(Cl)cc2)ccc1=O)NCCCN1CCN(Cc2ccccc2)CC1	2%
O=C(Nn1cnnc1)c1cc2c(s1)CCCC2	0%
CC(O)c1c(OCc2ccccc2)ncnc1OCc1ccccc1 (stereo not given)	0%
Cc1ccc(S(=O)(=O)c2nc(-c3ccco3)oc2SCC(=O)NCC2CCCO2)cc1 (stereo not given)	0%
